Test results as given in the supplement of paper PMC13172266.

Experiments:
Test in all cases: cell proliferation relative to vehicle (% of vehicle); higher = less growth inhibition
Conditions in all cases: 72 h
[1] = system: U2932 TK216-resistant clone 2
Outline: (§1)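 Growth medium with 10% FBS at 37°C and 5% CO2 was used to culture U2932, an ABC-DLBCL line, in parental form and as two clones rendered resistant to an ETS-targeting agent by repeated exposure over almost a year. These cells received compounds from a 348-member targeted inhibitor library at 500 nM or 50 nM for 72 h, followed by 4 h of MTT, a 25% SDS stop and an absorbance read on a Cytation 3. The percentage of proliferating cells is reported relative to DMSO vehicle.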

[2] = system: U2932 TK216-resistant clone 3
Outline: as §1

U2932 parental = system: U2932 parental
Outline: as §1

Row | Structure (SMILES) | cell proliferation ([1]; 50 nM) | cell proliferation ([1]; 500 nM) | cell proliferation ([2]; 50 nM) | cell proliferation ([2]; 500 nM) | cell proliferation (U2932 parental; 50 nM) | cell proliferation (U2932 parental; 500 nM)
1 | CC(=O)c1c(C)c2cnc(Nc3ccc(N4CCNCC4)cn3)nc2n(C2CCCC2)c1=O | 93.7 | 85.1 | 97.3 | 92.5 | 87.6 | 88.8
2 | CCCS(=O)(=O)Nc1ccc(F)c(C(=O)c2c[nH]c3ncc(-c4ccc(Cl)cc4)cc23)c1F [Vemurafenib (PLX4032, RG7204)] | 106 | 110 | 101 | 108 | 101 | 100
3 | CCOc1cc(C(=O)N2CCC(N3CCN(C)CC3)CC2)ccc1Nc1ncc2c(n1)N(C1CCCC1)c1ccccc1C(=O)N2C | 95 | 74.3 | 95.4 | 65.4 | 94.8 | 75.5
4 | Cc1cc(Nc2cc(N3CCN(C)CC3)nc(/C=C/c3ccccc3)n2)n[nH]1 | 82 | 66.1 | 97.6 | 48.9 | 93 | 46
5 | Cc1nc(-c2ccc(OCC(C)C)c(C#N)c2)sc1C(=O)O [Febuxostat] | 101 | 110 | 106 | 104 | 102 | 103
6 | CN(C)Cc1c(C(=O)NCCOc2ccc(C(=O)NO)cc2)oc2ccccc12 | 99.6 | 40.3 | 91.6 | 47.6 | 81.5 | 32.6
7 | CCCc1ccc(OCC(=O)N(Cc2nc(-c3cccnc3)no2)C(C)C)cc1 | 107 | 102 | 103 | 101 | 85.2 | 97.7
8 | COc1cc2nccc(Oc3ccc(NC(=O)C4(C(=O)Nc5ccc(F)cc5)CC4)cc3)c2cc1OC | 102 | 98 | 100 | 106 | 95.4 | 99.2
9 | c1ccc(Cn2c(-c3ccc(OC[C@H](C4CCNCC4)n4c(-c5ccccc5)nc5ccccc54)cc3)nc3ccccc32)cc1 [Deltarasin] | 102 | 88 | 98.8 | 83.6 | 103 | 91.4
10 | Clc1ccc(C2(c3ccc(-c4cn[nH]c4)cc3)CCNCC2)cc1 | 88.5 | 48.2 | 94.6 | 73.6 | 93 | 75.5
11 | COc1ccc(-c2nc(N3CCOCC3)c3sc(CN(C)c4ncc(C(=O)NO)cn4)cc3n2)cn1 | 0.345 | 2.02 | 3.18 | 9.31 | 0.767 | 3.78
12 | CCNc1nc(Nc2cc(F)c(C(=O)N3CCOCC3)cc2OC)ncc1C(F)(F)F | 101 | 97.4 | 97.8 | 104 | 104 | 101
13 | C[C@@H]1CC(=O)c2c(ccc3c2C(=O)c2cccc(O)c2C3=O)C1 | 102 | 98.5 | 104 | 92.5 | 87.5 | 97
14 | Nc1cccc2c1C(=O)N(C1CCC(=O)NC1=O)C2=O (stereo not drawn) [Pomalidomide] | 95.8 | 94.7 | 91 | 84.7 | 93.2 | 84.3
15 | COc1cccc(-c2cc(F)ccc2C2Cc3nc(N)nc(C)c3C(=O)N2)n1 (stereo not drawn) | 6.3 | 4.81 | 22.6 | 18.7 | 7.13 | 6.37
16 | Nc1ncn([C@H]2C[C@H](O)[C@@H](CO)O2)c(=O)n1 [Decitabine] | 72.5 | 59.1 | 92.9 | 78.3 | 85.1 | 73.1
17 | Cn1cc(-c2ccc3c(c2)CCN3C(=O)Cc2cccc(C(F)(F)F)c2)c2c(N)ncnc21 | 105 | 102 | 108 | 121 | 101 | 105
18 | NC(=O)Nc1sc(-c2ccc(F)cc2)cc1C(N)=O | 109 | 92.7 | 106 | 102 | 104 | 99.5
19 | CCCCC(C=O)NC(=O)C(CC(C)C)NC(=O)C(CC(C)C)NC(C)=O (stereo not drawn) | 107 | 12.7 | 106 | 24.2 | 103 | 39.6
20 | CO[C@@H](C)Cn1c(=O)n(C)c2cnc3ccc(-c4cncc(C(C)(C)O)c4)cc3c21 | 79.1 | 23.8 | 79.2 | 30.9 | 80.4 | 33.6
21 | O=c1cc(-c2cccc3c2Sc2ccccc2S3)oc(N2CCOCC2)c1 | 108 | 102 | 98.8 | 95.3 | 102 | 103
22 | Cc1cnc(-c2cnc(NCCNc3ccc(C#N)cn3)nc2-c2ccc(Cl)cc2Cl)[nH]1 | 101 | 97.6 | 107 | 96.8 | 99.8 | 95
23 | CNc1nc(Nc2cn(C(C)(C)C#N)nc2C)ncc1C(F)(F)F | 101 | 96.4 | 101 | 95.2 | 100 | 98.2
24 | CC(C)N(CCCNC(=O)Nc1ccc(C(C)(C)C)cc1)C[C@H]1O[C@@H](n2cc(Br)c3c(N)ncnc32)[C@H](O)[C@@H]1O | 108 | 100 | 105 | 96.1 | 96.7 | 100

Row | Structure (SMILES) | cell proliferation ([1]; 50 nM) | cell proliferation ([1]; 500 nM) | cell proliferation ([2]; 50 nM) | cell proliferation ([2]; 500 nM) | cell proliferation (U2932 parental; 50 nM) | cell proliferation (U2932 parental; 500 nM)
25 | Cc1[nH]nc2ccc(-c3cncc(OC[C@@H](N)Cc4ccccc4)c3)cc12 | 95.6 | 41.7 | 99.4 | 40.6 | 93.5 | 31.7
26 | CC1(C)CCC(c2ccc(Cl)cc2)=C(CN2CCN(c3ccc(C(=O)NS(=O)(=O)c4ccc(N[C@H](CCN5CCOCC5)CSc5ccccc5)c(S(=O)(=O)C(F)(F)F)c4)cc3)CC2)C1 [ABT-263 (Navitoclax)] | 100 | 62.4 | 99.4 | 64.2 | 91.5 | 86.6
27 | CC(C)c1cc(-c2n[nH]c(=O)n2-c2ccc3c(ccn3C)c2)c(O)cc1O [Ganetespib (STA-9090)] | 6.02 | 4.07 | 23.7 | 19.8 | 4.55 | 5.59
28 | Cc1ccc(S(=O)(=O)/C=C/C#N)cc1 | 107 | 113 | 109 | 104 | 102 | 102
29 | Cn1cnc([N+](=O)[O-])c1Sc1ncnc2[nH]cnc12 [Azathioprine] | 100 | 98.4 | 103 | 103 | 97.5 | 103
30 | C[C@]1(O)C[C@@H](c2nc(-c3ccc4ccc(-c5ccccc5)nc4c3)c3c(N)nccn32)C1 [OSI-906 (Linsitinib)] | 104 | 95.1 | 95.7 | 99.4 | 99.3 | 99.7
31 | COc1cc(Nc2ncc(F)c(Nc3ccc4c(n3)N(COP(=O)(O)O)C(=O)C(C)(C)O4)n2)cc(OC)c1OC [Fostamatinib (R788)] | 96.7 | 92.8 | 97.2 | 95 | 96.7 | 93.6
32 | Cc1ccc(C(=O)N(CCCN)[C@@H](c2nc3cc(Cl)ccc3c(=O)n2Cc2ccccc2)C(C)C)cc1 | 13 | 10.8 | 7.24 | 5.07 | 9.61 | 10.2
33 | C[C@@H](Nc1cc(F)cc(F)c1)c1cc(C(=O)N(C)C)cc2c(=O)cc(N3CCOCC3)oc12 | 111 | 83.1 | 99.4 | 84.5 | 99.9 | 90.3
34 | CC#CC(=O)N1CCC[C@H]1c1nc(-c2ccc(C(=O)Nc3ccccn3)cc2)c2c(N)nccn12 | 70 | 64.8 | 75.8 | 72.9 | 77.4 | 75.6
35 | CC[C@H](Nc1ncnc2[nH]cnc12)c1nc2cccc(F)c2c(=O)n1-c1ccccc1 [CAL-101 (Idelalisib, GS-1101)] | 103 | 109 | 97.8 | 99.3 | 92.6 | 96.6
36 | CN(NC(=O)CC(=O)NN(C)C(=S)c1ccccc1)C(=S)c1ccccc1 [Elesclomol (STA-4783)] | 0.164 | -0.212 | -0.901 | -3.67 | 0.103 | -1.37
37 | CN(C)CC[C@H](CSc1ccccc1)Nc1ccc(S(=O)(=O)NC(=O)c2ccc(N3CCN(Cc4ccccc4-c4ccc(Cl)cc4)CC3)cc2)cc1[N+](=O)[O-] | 89.5 | 39.6 | 96.6 | 37.4 | 92 | 61.2
38 | CNC(=O)c1ccccc1Sc1ccc2c(/C=C/c3ccccn3)n[nH]c2c1 [Axitinib] | 110 | 92.8 | 102 | 92.8 | 95.6 | 87.4
39 | FC(F)(F)c1ccc(/C=C/c2nc(COc3ccc(CCCCn4ccnn4)cc3)co2)cc1 [Mubritinib (TAK 165)] | 90.7 | 61 | 80.9 | 63.5 | 85.6 | 57.4
40 | O=C(O)C1(C(=O)O)CCC1.[NH2-].[NH2-].[Pt+2] [Carboplatin] | 99.7 | 104 | 90.2 | 99.1 | 104 | 95.3
41 | COc1ccc(-c2ccc3c(N4CCOCC4)nc(N4C[C@@H](C)O[C@@H](C)C4)nc3n2)cc1CO | 95.3 | 46.8 | 98.9 | 49.3 | 91.4 | 57.7
42 | Cn1cc(/C=C2\C(=O)Nc3cccnc32)c2ccccc21 | 102 | 105 | 106 | 105 | 97.2 | 90
43 | COc1cc(CCc2cc(NC(=O)c3ccc(N4CC(C)NC(C)C4)cc3)n[nH]2)cc(OC)c1 (stereo not drawn) | 102 | 101 | 103 | 102 | 98.4 | 95.6
44 | CC(C)n1c(/C=C/C(O)CC(O)CC(=O)O)c(-c2ccc(F)cc2)c2ccccc21 (stereo not drawn) [Fluvastatin Sodium] | 97.4 | 89.5 | 92.2 | 102 | 81.9 | 83.5
45 | COc1cc(-c2cc(-c3ccc(N4CCNCC4)cc3)cnc2C)cc(OC)c1OC | 99.7 | 88.1 | 107 | 88.5 | 104 | 96.6
46 | C=CCc1ccc(O)c(-c2ccc(O)c(CC=C)c2)c1 [Honokiol] | 108 | 111 | 104 | 102 | 100 | 106
47 | Cc1cc(C(C)Nc2ccccc2)c2nc(N3CCOCC3)cc(=O)n2c1 (stereo not drawn) | 103 | 101 | 105 | 98.3 | 102 | 92.9
48 | Cc1cc(Nc2cc(N3CCN(C)CC3)nc(Sc3ccc(NC(=O)C4CC4)cc3)n2)n[nH]1 [VX-680 (Tozasertib, MK-0457)] | 91.1 | 79.9 | 72.2 | 69 | 64.5 | 57.8
